Here are results for 8 compounds from PubChem BioAssay AID2284324 (EPA ToxCast).

Records with an inconclusive call do not appear. Calls of active or inactive are those of the source. Rule for the calls: active = hit-call score of the fitted dose curve at least 0.9, where 1 is the maximum; inconclusive = response in the unintended direction; inactive = score below 0.9.

The experiment has as its system Japanese medaka Glucocorticoid Receptor (GR), gene 101170451. Put plainly: ATG_jmGR_EcoTox2: Attagene TRANS-FACTORIAL EcoTox-2 HepG2 Assay for Japanese medaka Glucocorticoid Receptor (GR). As for the experimental part: ATG_EcoTox2 is a cell-based, multiplexed assay created by modifying the existing Attagene TRANS-FACTORIAL system to include a panel of nuclear receptors from some or all the following species: human (Homo sapiens), african clawed frog (Xenopus laevis), rainbow trout (Oncorhynchus mykiss), japanese medaka (Oryzias latipes), and zebrafish (Danio rerio). The ECOTOX2-FACTORIAL format uses HepG2, a human liver cell line, with measurements taken at 24 hours after chemical dosing in a 24-well plate. ATG_jmGR_EcoTox2 is one of 29 assay components calculated in the ATG_EcoTox2 assay. It is designed to make measurements of mRNA induction, a form of inducible reporter, as detected with fluorescence intensity signals by Reverse transcription polymerase chain reaction (RT-PCR) and Capillary electrophoresis technology.The assay endpoint ATG_jmGR_EcoTox2 was analyzed in the positive analysis fitting direction relative to DMSO as the negative control and baseline of activity. Using a type of inducible reporter, measures of mRNA for gain-of-signal activity can be used to understand the reporter gene at the transcription factor-level as they relate to the gene for glucocorticoid receptor. Furthermore, this assay endpoint can be referred to as a primary readout, because this assay has produced multiple assay endpoints where this one serves a reporter gene function. To generalize the intended target to other relatable targets, this assay endpoint is annotated to the nuclear receptor intended target family, where the subfamily is steroidal.
Human liver HepG2 cells are transiently transfected with multiple reporter transcription units (MRTUs) in 6-well plates using FuGene 6 reagent (Roche; 3 ml FuGene/1 mg DNA). The MRTU constructs are regulated by a cis-regulating element (promoter). Each RTU expresses a GAL4-UAS that regulates the transcription of a nearby target reporter gene sequence. A major difference between the CIS and TRANS system is that in CIS activities of endogenous TFs are measured, whereas the TRANS assay evaluates changes in activities of exogenous, chimeric NR-Gal4 proteins. […] At the end of 24 hour incubation, total RNA was isolated using TriZol reagent (Invitrogen). The isolated RNA is then reverse-transcribed using oligo(dT) primer and Mo-MLV reverse transcriptase (Invitrogen) with DNAse I (Ambion) treatment for 30 min. The one-tenth of the produced cDNA was amplified by PCR using Taq DNA polymerase (Invitrogen) and two reporter sequence-specific primers. The PCR products were fluorescently labeled by primer extension with 6-arboxyfluorescein (6-FAM) 5'-labeled reporter sequence-specific primer (2 min at 95 C, 20 s at 68 C and 10 min at 72 C) and these products were digested with 5U of HpaI (New England Biolabs) for 2h at 37 C. The fragments were purified using Qiaquick PCR columns (Qiagen), analyzed on an ABI 3130xL genetic analyzer (Applied Biosystems) with peak positions identified by using a set of X-rhodamine (ROX)-labeled MapMarker1000 molecular weight standards (BioVentures). The raw capillary electrophoresis data was processed using Attagraph software (Attagene).
As for `CC(C)OC(=O)C(C)(C)Oc1ccc(C(=O)c2ccc(Cl)cc2)cc1`, the outcome was inactive.

As for `CC(C)(Oc1ccc(C2CC2(Cl)Cl)cc1)C(=O)O` (stereo not drawn), the result was inactive.

The AC50 is the concentration at which the activity in the assay is half-maximal. On to `C[C@@H]1C[C@H]2[C@@H]3CCC4=CC(=O)C=C[C@]4(C)[C@@]3(F)[C@@H](O)C[C@]2(C)[C@@]1(O)C(=O)COP(=O)(O)O`, for which the AC50 is 14.8 nM (active).

`CC(C)(Oc1ccc(CCNC(=O)c2ccc(Cl)cc2)cc1)C(=O)O`: the outcome was inactive.

Take `Cc1ccc(C)c(OCCCC(C)(C)C(=O)O)c1`: the compound was classed as inactive.

For the compound `Cc1cccc(Nc2cc(Cl)nc(SCC(=O)O)n2)c1C`, the outcome was inactive.

With `C[C@]12C=CC(=O)C=C1CC[C@@H]1[C@@H]2C(=O)C[C@@]2(C)[C@H]1CC[C@]2(O)C(=O)CO`, the result was inactive.

`CC(C)(Oc1ccc(Cl)cc1)C(=O)O`: the outcome was inactive.
